Screening results (PubChem)
G9a inh: inhibitors of human histone lysine methyltransferase G9a; AID 504332; Potency, µM (doses to about 102 µM), for the others: at the top dose activity, negative = inhibition, actives largely listed as inhibitors; Q96KQ7; 8.8% of 350,000 active; G9a H3K9 monomethylation, AlphaScreen, 2 h; further: potency means the concentration at half of the fitted maximal effect; on the % scale 0 is the no-effect control and ±100 the full control effect; nearly all actives have a fitted effect of over 75% in size
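AlphaScreen detection with an anti-monomethyl H3K9 antibody quantified product after a 2 h room-temperature reaction containing 500 nM biotinylated H3K9 peptide, 20 µM SAM and 20 nM enzyme, which had been preincubated 15 min with compound.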
HP1b binding inh: HP1-beta chromodomain-methylated histone interaction inhibition | P83916 | AlphaScreen HP1-beta / biotin-H3K9me3 peptide binding | Potency, µM (highest dose often 114 µM), for the others: at the top dose activity change, negative = inhibition, usual class: inhibitors | 0.56% of 390,000 active | AID 540317; further: potency means the concentration at half of the fitted maximal effect; nearly all actives have a fitted effect of over 70% in size
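AlphaScreen: HP1-beta (50 nM) preformed 30 min with biotin-H3(1-18)K9me3 peptide (50 nM) in PBS pH 7.4, 0.01% Tween-20. Compound added for 30 min at RT, then streptavidin donor/nickel chelate acceptor beads (10 ug/mL) for 30 min.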
CtBP-E1A inh: blocks the CtBP interaction with E1A; AlphaScreen GST-E1A/His-CtBP binding, 1536-well; stronger effect = lower value; activity change, % (no concentration beside the values); 0.49% of 340,000 active; in the data active means activity change below about -65%; inconclusive means mostly about -30% to -63%; further: on the % scale 0 is the no-effect control and ±100 the full control effect
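GST-E1A and His-tagged CtBP (125 nM each as 5X stock) were preincubated with pin-transferred compound for 2 h at 37 °C in the dark, then glutathione donor and nickel acceptor beads were added for 1 h before AlphaScreen reading.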
JMJD2A Tudor inh: inhibitors of human JMJD2A Tudor domain. O75164. AlphaScreen JMJD2A-Tudor / H3K4me3 peptide binding. Potency, µM (series often up to 114 µM), for inactives: at the top dose activity change, negative = inhibition, usual class: inhibitors. 4.4% of 390,000 active; further: potency means the concentration at half of the fitted maximal effect; on the % scale 0 is the no-effect control and ±100 the full control effect; nearly all actives have a fitted effect of over 50% in size
Six1-Eya2 blk: Six1/Eya2 interaction inhibition; AlphaScreen GST-Six1/His-Eya2 binding, biochemical; stronger effect = lower value; activity change, % (no concentration beside the values); 0.56% of 360,000 active; in the data active means activity change below about -65%; inconclusive means mostly about -30% to -63%; further: on the % scale 0 is the no-effect control and ±100 the full control effect
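GST-Six1 + His-Eya2 (5X stock: 250/500 nM); Tris pH 8.0, 300 mM NaCl, 0.05% BSA, 0.02% Tween 20; GSH donor/Ni acceptor beads; 1 h 37 °C dark; AlphaScreen readout.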
BAZ2B block: inhibitors of human BAZ2B bromodomain; AlphaScreen BAZ2B-H3K14Ac peptide displacement; Potency, µM (series often up to 114 µM), for the others: at the top dose activity change, negative = inhibition, hits mostly inhibitors; Q9UIF8; 4.4% of 360,000 active; further: potency means the concentration at half of the fitted maximal effect; on the % scale 0 is the no-effect control and ±100 the full control effect; nearly all actives have a fitted effect of over 60% in size
Target sequence (Q9UIF8 whole entry, looked up): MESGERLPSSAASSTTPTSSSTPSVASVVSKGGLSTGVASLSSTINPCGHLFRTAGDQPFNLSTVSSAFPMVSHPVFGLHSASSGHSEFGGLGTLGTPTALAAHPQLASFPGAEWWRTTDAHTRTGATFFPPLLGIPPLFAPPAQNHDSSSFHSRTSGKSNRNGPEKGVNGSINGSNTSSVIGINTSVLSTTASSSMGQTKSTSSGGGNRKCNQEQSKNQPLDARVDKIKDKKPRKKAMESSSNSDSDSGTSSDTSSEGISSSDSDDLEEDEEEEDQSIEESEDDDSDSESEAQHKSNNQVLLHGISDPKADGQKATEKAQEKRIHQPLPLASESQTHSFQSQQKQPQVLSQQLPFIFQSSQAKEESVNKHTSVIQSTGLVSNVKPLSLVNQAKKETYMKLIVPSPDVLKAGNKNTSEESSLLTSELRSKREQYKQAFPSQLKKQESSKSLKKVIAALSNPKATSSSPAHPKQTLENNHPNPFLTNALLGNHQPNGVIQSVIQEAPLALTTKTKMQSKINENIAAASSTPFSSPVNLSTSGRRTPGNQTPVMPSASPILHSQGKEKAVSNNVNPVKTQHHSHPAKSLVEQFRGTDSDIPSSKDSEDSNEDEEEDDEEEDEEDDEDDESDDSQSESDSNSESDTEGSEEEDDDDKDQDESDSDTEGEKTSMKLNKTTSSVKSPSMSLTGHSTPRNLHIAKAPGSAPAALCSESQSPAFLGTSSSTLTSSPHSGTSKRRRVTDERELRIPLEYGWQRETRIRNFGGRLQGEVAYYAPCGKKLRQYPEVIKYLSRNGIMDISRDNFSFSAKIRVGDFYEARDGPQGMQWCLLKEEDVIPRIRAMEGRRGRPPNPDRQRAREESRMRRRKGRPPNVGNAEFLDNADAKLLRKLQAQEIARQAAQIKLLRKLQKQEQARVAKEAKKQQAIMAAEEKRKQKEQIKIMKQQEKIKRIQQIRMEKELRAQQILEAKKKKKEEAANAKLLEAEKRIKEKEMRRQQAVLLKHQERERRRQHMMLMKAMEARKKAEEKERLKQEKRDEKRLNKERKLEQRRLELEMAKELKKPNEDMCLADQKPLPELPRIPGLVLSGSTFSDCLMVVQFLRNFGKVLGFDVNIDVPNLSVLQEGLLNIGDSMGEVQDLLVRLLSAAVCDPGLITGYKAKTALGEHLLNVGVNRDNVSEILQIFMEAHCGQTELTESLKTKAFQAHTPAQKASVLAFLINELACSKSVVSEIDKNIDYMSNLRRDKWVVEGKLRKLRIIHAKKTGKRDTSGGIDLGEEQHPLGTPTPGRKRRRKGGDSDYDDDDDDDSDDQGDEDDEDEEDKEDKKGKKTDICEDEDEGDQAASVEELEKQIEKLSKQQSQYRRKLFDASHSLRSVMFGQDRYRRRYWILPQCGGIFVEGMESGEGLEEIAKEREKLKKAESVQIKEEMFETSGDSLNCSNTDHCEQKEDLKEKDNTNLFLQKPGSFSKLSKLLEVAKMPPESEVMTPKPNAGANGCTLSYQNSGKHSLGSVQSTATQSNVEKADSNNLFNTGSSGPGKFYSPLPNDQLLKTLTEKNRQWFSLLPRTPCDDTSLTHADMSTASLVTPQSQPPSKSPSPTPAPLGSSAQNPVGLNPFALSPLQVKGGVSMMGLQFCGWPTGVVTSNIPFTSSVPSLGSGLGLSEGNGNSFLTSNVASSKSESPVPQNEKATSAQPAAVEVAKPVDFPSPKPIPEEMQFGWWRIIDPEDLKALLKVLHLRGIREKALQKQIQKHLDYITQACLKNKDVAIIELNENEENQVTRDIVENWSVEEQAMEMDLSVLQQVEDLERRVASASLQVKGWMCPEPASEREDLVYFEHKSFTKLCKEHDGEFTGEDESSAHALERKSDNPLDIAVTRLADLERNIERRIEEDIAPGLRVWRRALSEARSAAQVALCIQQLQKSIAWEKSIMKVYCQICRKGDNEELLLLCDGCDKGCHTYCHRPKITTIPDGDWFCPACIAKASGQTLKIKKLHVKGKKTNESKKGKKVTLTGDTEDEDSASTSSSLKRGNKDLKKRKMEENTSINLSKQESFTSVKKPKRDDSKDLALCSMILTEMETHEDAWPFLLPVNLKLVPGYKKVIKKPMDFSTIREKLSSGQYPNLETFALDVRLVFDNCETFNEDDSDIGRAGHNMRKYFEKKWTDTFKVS
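Compounds, titrated to a top concentration of 110 uM, were incubated 30 min at room temperature with preformed BAZ2B/acetyl-K14 H3 peptide complex (50 nM each). Proximity signal was measured by AlphaScreen after 20 min with beads.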
* marks the source's active call; other numbers are inactive results; [ ] = remark or other dose. Shown are actives, neighbours in structure and some others; about 10% of the full set was active somewhere. Unless noted, the call rests on the fitted dose curve; in most records, active means well fitted inhibition curve with a large enough effect; inconclusive means small, poorly fitted or top-dose-only effect; inactive means no such curve, though single readings can be large or run the other way.

COc1ccccc1-n1cnnc1SCc1csc(-c2ccccc2)n1 was read as G9a inh -2%[59 µM], HP1b binding inh 30%, CtBP-E1A inh -5, JMJD2A Tudor inh -32%, Six1-Eya2 blk -7 and BAZ2B block -5%.
For O=S(=O)(c1ccc(F)cc1)N1CCN(CC(O)COCc2cccs2)CC1 (configuration not stated) the results were G9a inh 32µM*, HP1b binding inh inconclusive, CtBP-E1A inh -1, JMJD2A Tudor inh 2.5µM*, Six1-Eya2 blk -1 and BAZ2B block -36%.
Screening Cc1ccc2[nH]c(=O)c(C3C(C#N)=C(N)Oc4c3ccc3cccnc43)cc2c1 (configuration not stated) returned G9a inh inconclusive, HP1b binding inh 14%, CtBP-E1A inh -92*, JMJD2A Tudor inh -34%, Six1-Eya2 blk inconclusive and BAZ2B block inconclusive.
For CCN(c1ccccc1)S(=O)(=O)c1ccc(C(=O)N(CCCN(C)C)c2nc3cc4c(cc3s2)OCO4)cc1 the results were G9a inh 40µM*, HP1b binding inh inconclusive, CtBP-E1A inh -29, JMJD2A Tudor inh 40µM*, Six1-Eya2 blk inconclusive and BAZ2B block -37%.
`O=c1[nH]c(CN2CCN(c3ccc(O)cc3)CC2)nc2scc(-c3ccc(Cl)cc3)c12` gave G9a inh 3.2µM*, HP1b binding inh inconclusive, CtBP-E1A inh -20, JMJD2A Tudor inh 45µM*, Six1-Eya2 blk inconclusive and BAZ2B block inconclusive.
COCCn1c(SCc2ccc(C(=O)OC)o2)nc2ccccc2c1=O was read as G9a inh inconclusive, HP1b binding inh 16%, CtBP-E1A inh 3, JMJD2A Tudor inh -6%, Six1-Eya2 blk -4 and BAZ2B block 11%.
`Cc1[nH]c(=S)c(C#N)c(-c2ccco2)c1C(=O)N(C)C` gave G9a inh 3.5µM*, HP1b binding inh -25%, CtBP-E1A inh -2, JMJD2A Tudor inh 4µM*, Six1-Eya2 blk 1 and BAZ2B block -36%.
Screening CCc1nc2ccc(C(=O)NCCc3ccco3)cc2nc1CC returned G9a inh -28%, HP1b binding inh 53%, CtBP-E1A inh -5, JMJD2A Tudor inh -21%, Six1-Eya2 blk -6 and BAZ2B block -25%[57.1 µM].
CCCCN(CC)S(=O)(=O)c1ccc(C(=O)N(CCCN(C)C)c2nc3cc(C)cc(C)c3s2)cc1 was read as G9a inh 45µM*, HP1b binding inh -22%, CtBP-E1A inh -15, JMJD2A Tudor inh inconclusive, Six1-Eya2 blk -27 and BAZ2B block inconclusive.
S=c1[nH]nc(C2CCCCC2)n1/N=C/c1cccs1 was read as G9a inh inconclusive, HP1b binding inh -21%, CtBP-E1A inh -26, JMJD2A Tudor inh 50µM*, Six1-Eya2 blk -9 and BAZ2B block -38%.
Screening COC(=O)c1cc(Cl)ccc1NC(=O)CSc1ncc(S(=O)(=O)c2ccc(Br)cc2)c(=O)[nH]1 returned G9a inh -16%[59 µM], HP1b binding inh 6%, JMJD2A Tudor inh -25% and BAZ2B block 79µM*.
For CC(NC(=O)COc1ncnc2cc([N+](=O)[O-])ccc12)c1ccccc1 (configuration not stated) the results were G9a inh 9%[59 µM], HP1b binding inh 19%, CtBP-E1A inh -3, JMJD2A Tudor inh -17%, Six1-Eya2 blk 0 and BAZ2B block -10%.
`S=c1[nH]cc(-c2ccccc2)n1-c1cccc(Cl)c1` gave G9a inh 1.1µM*, HP1b binding inh 19%, CtBP-E1A inh -7, JMJD2A Tudor inh 56µM*, Six1-Eya2 blk -6 and BAZ2B block -33%.
For O=C(CSc1ccccc1)NCC(c1ccco1)N1CCCCC1 (configuration not stated) the results were G9a inh 3%[12.7 µM], HP1b binding inh 13%, CtBP-E1A inh -1, JMJD2A Tudor inh -10%, Six1-Eya2 blk -1 and BAZ2B block -20%.
Cn1cc(C(=O)N/N=C/c2c(O)ccc3ccccc23)ccc1=O was read as G9a inh inconclusive, HP1b binding inh 39%, JMJD2A Tudor inh -29%, Six1-Eya2 blk -89* and BAZ2B block inconclusive.
For Clc1cccc(CSc2nnc([C@@H]3CCCN3)o2)c1 the results were G9a inh 16%[0.501 µM], HP1b binding inh 63%, CtBP-E1A inh -4, JMJD2A Tudor inh -19%[57.1 µM], Six1-Eya2 blk 0 and BAZ2B block 79µM*.
For COc1cccc(C2C(C(=O)c3cccs3)=C(O)C(=O)N2CCN2CCOCC2)c1 (configuration not stated) the results were G9a inh 16%, HP1b binding inh 90%, JMJD2A Tudor inh -7%, Six1-Eya2 blk 7 and BAZ2B block -13%.
O=C(/C=C/c1cccc(O)c1)c1cccnc1 was read as G9a inh inconclusive, HP1b binding inh 3%, CtBP-E1A inh 3, JMJD2A Tudor inh -14%, Six1-Eya2 blk 7 and BAZ2B block 12%.
Screening O=C(COc1ccc(Cl)cc1)NCc1nnc(SCC(=O)Nc2ccc3c(c2)OCCO3)o1 returned G9a inh 19%[59 µM], HP1b binding inh inconclusive, CtBP-E1A inh 2, JMJD2A Tudor inh 79µM*, Six1-Eya2 blk 0 and BAZ2B block 6%.
Screening NCCN(Cc1ccc(Cl)c(Cl)c1)c1ccc(Br)cn1 returned HP1b binding inh 23% and JMJD2A Tudor inh -22%.
Cc1nn(-c2ccccc2)c2c1C(c1cccnc1)N1C=C(S(=O)(=O)N3CCCCC3)C=CC1=N2 (configuration not stated) was read as G9a inh 79µM*, HP1b binding inh -30%, CtBP-E1A inh -21, JMJD2A Tudor inh inconclusive, Six1-Eya2 blk -11 and BAZ2B block -36%.
For Cc1ccc([C@H]2C[C@@H](O)[C@H](n3cc(C4CC4)nn3)CN2CC2CCCCC2)cc1 the results were CtBP-E1A inh 3 and Six1-Eya2 blk 0.
`CCc1ccc2occ(CC(=O)Nc3c(C(=O)c4ccccc4)oc4ccccc34)c2c1` gave G9a inh 13%[59 µM], HP1b binding inh 58%, JMJD2A Tudor inh 47% and BAZ2B block 16%.
Cc1cc2c(s1)c1cnn(Cc3cc(Cl)ccc3F)c(=O)c1n2C was read as JMJD2A Tudor inh -21%.
`Cc1cc(C(F)(F)F)n2[nH]c(=O)c(N=Nc3ccccc3)c2n1` gave G9a inh inconclusive, HP1b binding inh 7%, CtBP-E1A inh 0, JMJD2A Tudor inh 28µM*, Six1-Eya2 blk -4 and BAZ2B block -26%.
For COc1ccc(C(=O)NC(=S)N2CCCC2)cc1 the results were HP1b binding inh 11%, CtBP-E1A inh -11, JMJD2A Tudor inh -18%, Six1-Eya2 blk 0 and BAZ2B block -3%.
